Source: PubChem BioAssay (NCATS)
Results filed as inconclusive are left out. The source made the active and inactive calls. Calls come from the whole dose curve; as a rule, active = well fitted inhibition curve with a large enough effect; inconclusive = small, poorly fitted or top-dose-only effect; inactive = flat fitted curve, though single readings scatter.

Legend:
Experiment in all cases: qHTS profiling for inhibitors of Plasmodium falciparum proliferation (AID 504749); note: nearly all actives have a fitted effect of over 60% in size
Conditions in all cases: P. falciparum in erythrocytes, SYBR Green DNA, 72 h; series mostly up to 28.7 µM
CP256 = system: CP256
In short: (§1)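 Three-day growth assay of blood-stage parasites in erythrocytes (0.3% parasitemia, 2.5% hematocrit) at 37 C, 5% CO2, quantified by SYBR Green DNA staining after overnight detergent lysis.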

CP260 = system: CP260
In short: as §1

CP262 = system: CP262
In short: as §1

CP265 = system: CP265
In short: as §1

CP268 = system: CP268
In short: as §1

CP269 = system: CP269
In short: as §1

CP286 = system: CP286
In short: as §1

CP291 = system: CP291
In short: as §1

CP297 = system: CP297
In short: as §1

CP305 = system: CP305
In short: as §1

CP315 = system: CP315
In short: as §1

CP325 = system: CP325
In short: as §1

CP329 = system: CP329
In short: as §1

CP335 = system: CP335
In short: as §1

DFO2036 = system: DFO2036
In short: as §1

DIV14 = system: DIV14
In short: as §1

DIV17 = system: DIV17
In short: as §1

DIV30 = system: DIV30
In short: as §1

Dd2 = system: Dd2
In short: as §1

ECU = system: ECU
In short: as §1

FAB9 = system: FAB9
In short: as §1

GB4 = system: GB4
In short: as §1

HB3 = system: HB3
In short: as §1

ICS = system: ICS
In short: as §1

JCK = system: JCK
In short: as §1

N140 = system: N140
In short: as §1

P94_40 = system: P94_40
In short: as §1

PAD = system: PAD
In short: as §1

PC15 = system: PC15
In short: as §1

PC26 = system: PC26
In short: as §1

PC49 = system: PC49
In short: as §1

SC27B = system: SC27B
In short: as §1

TAB109 = system: TAB109
In short: as §1

TAB113 = system: TAB113
In short: as §1

TAB165 = system: TAB165
In short: as §1

W2 = system: W2
In short: as §1

Measured: Potency
Potency is the fitted concentration of half-maximal effect.

CCOC(=O)c1cncn1[C@@H](C)c1ccccc1
active: W2 1.81 µM
inactive: all other assays above
